Screens (PubChem)
Shown are actives, neighbours in structure and some others; about 11% of the full set was active somewhere.
IMPase Li inh: qHTS Assay for Identifying the Cell-Membrane Permeable IMPase Inhibitors: Potentiation with Lithium. CHO-M1 cells, IP1 TR-FRET (IP-One), carbachol + lithium. Potency, µM (doses to about 59.4 µM), usual class: inhibitors. 210,000 tested, 0.35% active. AID 1457, 2008;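 note: IP1 builds up when IMPase is blocked and the TR-FRET signal falls; nearly all actives have a fitted effect of over 50% in size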
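Readout is a homogeneous TR-FRET IP1 immunoassay (Ex 320, Em 665 and 620), where raised cytosolic IP1 lowers signal. Cells were CHO-M1 treated 30 min at 37C with test compounds plus a little lithium; AC50 values came from Hill-equation fitting.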
ALDH1A1 inh: qHTS Assay for Inhibitors of Aldehyde Dehydrogenase 1 (ALDH1A1). Potency, µM (highest dose often 75.3 µM), actives largely listed as inhibitors. AID 1030, 2008. 220,000 tested, 7.3% active. Purified ALDH1A1, NADH fluorescence, propionaldehyde substrate; active = well fitted inhibition curve with a large enough effect, not every such curve was filed as active; inconclusive = small, poorly fitted or top-dose-only effect, or another doubt; inactive = no such curve, though single readings can be large or run the other way
IMPase inh: qHTS Assay for Identifying the Cell-Membrane Permeable IMPase Inhibitors | Inositol monophosphatase 1 (Rattus norvegicus), P97697 | CHO-M1 cells, IP1 accumulation, HTRF TR-FRET ratio | inhibition (IP1 accumulation), % at 46.1 µM | 120,000 tested, under 10 active | AID 901, 2007; active = well fitted curve in the direction sought with a large enough effect in the signal ratio, not every such curve was filed as active; inconclusive = small, poorly fitted or top-dose-only effect, or a change in a side signal; inactive = no such curve, though single readings can be large or run the other way; the % refers to the signal ratio;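 note: cells stimulated with carbachol in lithium chloride buffer; higher means more IMPase inhibition seen as more IP1 and lower FRET ratio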
Target sequence (P97697 whole entry, looked up): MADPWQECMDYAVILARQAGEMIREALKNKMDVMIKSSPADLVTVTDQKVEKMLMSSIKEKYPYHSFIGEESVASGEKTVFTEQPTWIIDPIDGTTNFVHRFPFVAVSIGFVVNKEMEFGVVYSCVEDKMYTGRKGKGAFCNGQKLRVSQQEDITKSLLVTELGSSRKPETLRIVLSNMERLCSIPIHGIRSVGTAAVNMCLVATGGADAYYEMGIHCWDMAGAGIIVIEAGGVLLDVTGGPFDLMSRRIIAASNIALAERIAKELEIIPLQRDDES
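Seeded CHO-M1 cells were dosed with compound at up to 46 uM, stimulated with carbachol for 30 min, then lysed in IP-One detection reagents. Higher IP1 lowers the TR-FRET signal.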
HPGD inh: qHTS Assay for Inhibitors of HPGD (15-Hydroxyprostaglandin Dehydrogenase). 15-hydroxyprostaglandin dehydrogenase [NAD(+)] (Homo sapiens), P15428. purified HPGD, NADH fluorescence kinetic, PGE2 substrate. Potency, µM, actives largely listed as inhibitors. 150,000 tested, 4.3% active; active = well fitted inhibition curve with a large enough effect, not every such curve was filed as active; inconclusive = small, poorly fitted or top-dose-only effect, or another doubt; inactive = no such curve, though single readings can be large or run the other way
Target sequence (P15428 whole entry, looked up): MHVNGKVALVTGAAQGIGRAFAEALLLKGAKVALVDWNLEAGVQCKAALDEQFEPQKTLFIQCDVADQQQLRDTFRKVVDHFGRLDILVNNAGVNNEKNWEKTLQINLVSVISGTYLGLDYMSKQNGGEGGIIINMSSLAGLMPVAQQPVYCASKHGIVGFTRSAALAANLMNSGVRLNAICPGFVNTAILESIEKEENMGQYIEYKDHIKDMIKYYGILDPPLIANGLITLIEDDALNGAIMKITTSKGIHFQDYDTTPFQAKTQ
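20 nM HPGD preincubated 15 min at room temperature with compound in 50 mM Tris-HCl pH 8, 0.01% Tween 20. Started with 1 mM NAD+ and 30 uM prostaglandin E2; NADH fluorescence (360/450 nm) read 5 times over 30-s intervals, last minus first.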
NPSR antag: qHTS Assay for Antagonists of the Neuropeptide S Receptor: cAMP Signal Transduction; 220,000 tested, 1% active; Q6W5P4; Potency, µM (doses to about 38.3 µM), actives largely listed as inhibitors; AID 1461, 2008; CHO-NPSR cells, cAMP TR-FRET, antagonist mode; note: nearly all actives have a fitted effect of over 50% in size
PNC assembly inh: High Content Assay for Compounds that inhibit the Assembly of the Perinucleolar Compartment; PC3M PTB-GFP, PNC prevalence imaging, 16 h; stronger effect = lower value; 140,000 tested, 3.1% active; activity change (PNC), negative = inhibition, % at 10 µM;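 active = readout at or below -70, meaning at least 70% loss of cells showing the perinucleolar compartment, a nuclear body marking cancer cells; inconclusive = readout between -30 and a set limit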
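Read-out is percentage of cells bearing a perinucleolar compartment, from automated 20x imaging of fixed, Hoechst-stained PC3M PTB-GFP cells. Cells were seeded 4 h, then exposed 16 h to compound (23 nl of library stock) in duplicate plates.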
Large screens that a line does not name were inactive. Unless noted, calls come from the whole dose curve; as a rule, active = well fitted curve in the direction sought with a large enough effect; inconclusive = small, poorly fitted or top-dose-only effect, or another doubt; inactive = no such curve, though single readings can be large; an effect the other way counts as inactive or inconclusive.

CCOc1ccc(NC(=O)CN2CCN(CC(=O)Nc3ccc(C(=O)OC)cc3)CC2)cc1	ALDH1A1 inh 7.1µM
COc1ccc(-n2nnnc2SCC(=O)c2ccc(O)c(O)c2)cc1	HPGD inh 25µM
Cc1onc(-c2ccccc2)c1CNC(=O)CN1C(=O)c2ccccc2C1=O	none (no result: IMPase Li inh, IMPase inh, HPGD inh, PNC assembly inh)
O=C(NNC(=S)Nc1ccc(F)cc1)c1cccc([N+](=O)[O-])c1	none (no result: IMPase Li inh, IMPase inh, HPGD inh, PNC assembly inh)
Cc1ncoc1C(=O)Nc1ccc2c(c1)OCCO2	PNC assembly inh inconclusive
CC1(C)C(=O)OC(c2cccc([N+](=O)[O-])c2)C2(CCCCC2)C1=O (centres undefined)	ALDH1A1 inh inconclusive (no result: IMPase inh, HPGD inh, PNC assembly inh)
CN(c1ccccc1)S(=O)(=O)c1ccc(C(=O)Nc2nccs2)cc1	none
CCN(CC)C(=O)CC(c1ccccc1)c1ccco1 (centres undefined)	HPGD inh 16µM
O=C(Sc1nnc(-c2ccccc2)o1)N1c2ccccc2Sc2ccccc21	IMPase Li inh inconclusive, ALDH1A1 inh 22µM, HPGD inh 14µM, NPSR antag inconclusive
Cc1cc(=O)oc2cc(OCC(=O)N3CCc4ccccc4C3)ccc12	ALDH1A1 inh inconclusive, HPGD inh inconclusive
COC(=O)c1ccc(COC(=O)c2ccccn2)cc1	none
CCOC(=O)C1CCN(Cc2ccccc2C)CC1	ALDH1A1 inh inconclusive
CCC(/C=C1\Sc2ccc(OC)cc2N1CCO)=C\c1sc2ccc(OC)cc2[n+]1CCO	ALDH1A1 inh inconclusive, NPSR antag 10µM (no result: IMPase inh)
O=C(CCc1c[nH]c2ccccc12)NCC1CCCO1 (centres undefined)	HPGD inh 14µM, PNC assembly inh inconclusive
CCCCN(CC)C(=O)c1ccc(-c2ccccc2)cc1	HPGD inh 2µM (no result: IMPase inh)
CCOC(=O)C(C)Sc1nc2c(c(=O)[nH]c(=O)n2C)n1Cc1ccc(Cl)cc1 (centres undefined)	ALDH1A1 inh 18µM, HPGD inh inconclusive
CCCCC(=O)Nc1cccc(C(=O)Nc2ccccc2C(=O)O)c1	none (no result: IMPase inh, HPGD inh, PNC assembly inh)
COc1ccc(C(=O)Oc2ccc(C(=S)N3CCCC3)cc2)cc1OC	PNC assembly inh inconclusive (no result: IMPase inh)
Cc1cc(SCC(=O)c2cccs2)nc2ccccc12	ALDH1A1 inh inconclusive, HPGD inh 4.5µM, PNC assembly inh inconclusive
O/N=C/c1ccccc1Oc1ccccc1	ALDH1A1 inh inconclusive, HPGD inh 15.8µM
CC(C)C(NS(=O)(=O)c1cccc2nsnc12)C(=O)Nc1nc2ccc(Cl)cc2s1 (centres undefined)	none
COc1c(O)cc2c(c1O)C1OC(CO)C(O)[C@H](O)[C@H]1OC2=O (some centres undefined)	none (no result: IMPase inh, NPSR antag, PNC assembly inh)
CCOc1cc(C(=O)Nc2ccc3c4c(cccc24)C(=O)N3CC)cc(OCC)c1OCC	ALDH1A1 inh inconclusive
Cc1cc2cc(CNC(=O)c3cc4ccccc4o3)ccc2n1C	ALDH1A1 inh inconclusive, HPGD inh 7.1µM
COc1ccc(NC(=S)N2CCC(C(=O)N3CCCCCC3)CC2)cc1	ALDH1A1 inh 14.1µM
Cn1c(=O)c2c(nc(N3CCN(c4ccccn4)CC3)n2Cc2ccccc2Cl)n(C)c1=O	ALDH1A1 inh 1.1µM, NPSR antag inconclusive
Cc1cnc(NC(=O)CSc2nc3ccccc3c(=O)[nH]2)s1	HPGD inh 16µM
O=[N+]([O-])c1cccc(C(=S)N2CCN(c3ccc(F)cc3)CC2)c1	ALDH1A1 inh 22.4µM (no result: IMPase inh, HPGD inh, PNC assembly inh)
